# Source: PubChem (Broad Institute)
# Shown are actives, neighbours in structure and some others; about 2.4% of the full set was active somewhere.
# DYRK1A inh: rat Dyrk1A kinase inhibitors, primary screen, biochemical, single point, plate reader; Dual specificity tyrosine-phosphorylation-regulated kinase 1A (Rattus norvegicus), Q63470; ADP-Glo luminescence, NFATc1 peptide; inhibition, % at 12.5 µM; hit rate 0.43% among 310,000; AID 504441, 2011;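 also: plate controls were vehicle with enzyme for no effect and no enzyme for full effect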
# NSD2 inh: NSD2 histone methyltransferase inhibitors, primary screen, biochemical, AlphaScreen, single concentration, set 2; NSD2 peptide methylation, 120 min; Histone-lysine N-methyltransferase NSD2 (Homo sapiens), O96028; inhibition, % at 12.5 µM; hit rate 0.54% among 310,000; AID 743445, 2014
# GSIS activator: GLuc luminescence reporter in INS-1E cells, primary screen for activators of glucose-dependent secretion of insulin | INS-1E GLuc reporter insulin secretion, 2-3 h | activation, % at 16.6 µM | hit rate 0.61% among 370,000;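 active = lowest replicate activation of at least 40%, so every replicate reaches that level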;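 also: 0% = median of neutral control wells and 100% = median of IBMX positive control wells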
# MITF TRPM1 HTS: activators of MITF-driven TRPM1 promoter reporter, primary screen, cell-based, SK-MEL-5, luciferase, single point; SK-MEL-5 TRPM1-promoter luciferase, 24 h; % of positive control, neutral wells = 0; hit rate 0.75% among 300,000; activation, % at 12.5 µM; AID 588334, 2011;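 active = mean activation of at least 80% with every replicate also reaching 80%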;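 also: 0% = neutral control wells and 100% = parthenolide positive control wells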
# Wnt bcat act: Wnt/beta-catenin pathway activators, primary screen, cell-based, plate reader, single point | activation, % at 9.35 µM | Wnt/beta-catenin reporter cell assay, activator | hit rate 1.2% among 300,000; in the data active = activation above about 30%, passing the limit was not always enough;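 also: 0% = neutral control wells and 100% = positive control wells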
# miR-122 sensor: miR-122 Renilla sensor signal increase in Huh7, primary screen, miR-122 inhibitor project, cell-based, single point, plate reader; activation (reporter increase), % at 12.5 µM; Huh7 miR-122 Renilla luciferase sensor, 48 h; neutral wells = 0, positive control = 100; hit rate 0.3% among 340,000; AID 602342, 2012;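 active = mean replicate activation score at least 90 and every replicate individually at or above 90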;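 also: higher luciferase means less miR-122 activity so hits act as miR-122 inhibitors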
# Alpha artifact: AlphaScreen signal interference with preloaded methylated product, dose response, artefact control for NSD2 inhibitor project, biochemical, cherry-picked samples. AID 1053174, 2014. AC35, µM (titrated, usually from 10 µM), inactives show at the top dose activity change, negative = signal loss. shares compounds with NSD2 inh. AlphaScreen artifact counterscreen, preloaded methylated H4 peptide. hit rate 9.4% among 1,500; call rule not given here
# An asterisk follows results filed as active; ? = inconclusive; · = no result shown; [ ] = remark or other dose. Rule as the data show it, unless noted: active = inhibition above about 50%; inactive = the rest.
SMILES,DYRK1A inh,NSD2 inh,GSIS activator,MITF TRPM1 HTS,Wnt bcat act,miR-122 sensor,Alpha artifact
c1cncc(-c2noc(-c3ccc4ccccc4c3)n2)c1,-1,0,·,56,16,-6,·
CCOC(=O)Cn1ncc(-c2ccccc2)c1N,-8,128*,·,·,21,9,-1%
Cc1cccc(-c2ccc([C@H]3[C@H](CO)N4CCCCN(Cc5cccnc5)C[C@@H]34)cc2)c1,·,·,·,·,·,4[16.7 µM],·
CCCC(=O)Nc1ccc2c(c1)OC[C@H](C)N(C(=O)c1ccccc1F)C[C@H](C)[C@@H](OC)CN(C)C2=O,·,·,2,·,·,·,·
CCCc1nnc(NC(=O)c2c(O)c3c([nH]c2=O)CCCC3)s1,-3,-2,·,·,-3,-5,·
O=C(NCc1ccc(Cl)cc1)c1ccc(S(=O)(=O)N2CCCCC2)cc1,·,53*,2,-4,-2,-2,0%
CNCCOc1ccccc1-c1ccccc1,1,76*,·,-7,0,-5,-5%
NS(=O)(=O)c1ccc(S(=O)(=O)N2CCN(C3CCCC3)CC2)cc1,-3,118*,14,0,1,-7,-1%
COc1ccccc1NC(=O)N[C@@H]1C=C[C@@H](CC(=O)NCc2ccc(Cl)c(Cl)c2)O[C@@H]1CO,·,·,-3,·,·,·,·
Cc1ccc2[nH]c3c(c2c1)CN(C(=O)CN(C)CC1OCCO1)CC3,-1,64*,·,·,·,0,-5%
S=C(Nc1ccc(Cl)c(Cl)c1)N1CCCC1,-3,-2,-10,0,2,27,·
CN(C)c1cc(N/N=C\c2ccccc2)nc(N(C)C)n1,11,103*,-14,-3,-3,·,0%
CC(C)(C#N)NC(=O)C1CCCN1S(=O)(=O)c1ccc2ccccc2c1 (centres undefined),-6,109*,-1,-14,2,·,-2%
Cc1ccc(NC(=O)Cn2nnc(C(=O)NCc3ccccc3)c2N)cc1C,4,56*,2,-9,0,3,-2%
CO[C@H]1CN(C)C(=O)c2cc(NC(=O)c3ccc(F)cc3)ccc2OC[C@H](C)N(C(=O)CN(C)C)C[C@@H]1C,·,·,0,·,·,·,·
CC(C)c1nc2oc3c(NCC4CCCO4)ncnc3c2c2c1COC(C)(C)C2 (centres undefined),3,54*,·,-4,·,194*,-3%
Cc1cc(C(=O)COc2cccc(-n3cnnn3)c2)c(C)n1-c1ccccc1,-7,56*,·,·,3,-6,-1%
COc1ccc(NC(=O)N(C)C[C@@H]2Oc3cc(-c4ccc(C)cc4)ccc3S(=O)(=O)N([C@H](C)CO)C[C@H]2C)cc1,·,·,-12,·,·,17[16.7 µM],·
Nc1nc(COC(=O)c2ccco2)nc(Nc2ccccc2)n1,·,53*,-6,·,10,-4,-3%
C[C@H]1CN([C@@H](C)CO)S(=O)(=O)c2ccc(C#CC3CC3)cc2O[C@H]1CN(C)Cc1ccccc1F,·,·,-22,·,·,5[16.7 µM],·
CN(C)Cc1cn(CC[C@@H]2CC[C@H](NC(=O)Nc3ccccc3F)[C@H](CO)O2)nn1,·,·,0,·,·,·,·
Cc1[nH]nc(Nc2ccc(O)cc2)c1[N+](=O)[O-],32,4,9,23,9,3,·
CCCCn1c(NC(=O)c2ccccc2)c(C#N)c2nc3ccccc3nc21,7,162*,·,-16,8,7,3%
Cc1nc(COC(=O)c2cc(O)c3ccccc3c2O)cs1,9,78*,-25,-7,-1,·,-2%
COc1cccc(CNC(=O)C[C@H]2C=C[C@H](NC(=O)C3CCOCC3)[C@@H](CO)O2)c1,·,·,-3,·,·,·,·
SMILES,DYRK1A inh,NSD2 inh,GSIS activator,MITF TRPM1 HTS,Wnt bcat act,miR-122 sensor,Alpha artifact
O=C(Cc1ccccc1)NC1(O)C(=O)c2ccccc2C1=O,7,101*,15,·,-2,-3,2%
O=C1C(=Cc2ccco2)CCC1=Cc1ccco1,·,141*,-2,22,0,-6,-9%
O=C1C=C(O)c2[nH]c(=O)ccc2C1=O,14,94*,-6,7,-4,·,1%
Cc1cccc(-n2c(Cn3nc(C)c([N+](=O)[O-])c3C)n[nH]c2=S)c1,3,125*,3,-1,·,-4,2%
O=C1C=C(Nc2ccccc2O)c2ccccc2C1=O,-1,94*,-15,-100,12,-2,-1%
C=CCSc1nnc(-c2ccc(Cl)cc2Cl)o1,-3,68*,22,59,?,-4,11%
CO[C@H]1CN(C)C(=O)c2cc(NC(=O)C3CC3)ccc2OC[C@@H](C)N(Cc2ccncc2)C[C@H]1C,·,·,-1,·,·,0[16.7 µM],·
CCN(CC)CCCNC1=C(Cl)C(=O)c2ccccc2C1=O,28,112*,-18,-110,-22,-14,-5%
O=C(/C=C/c1ccco1)Nc1scc(-c2ccccc2)c1C(=O)O,-1,103*,12,27,42*,0,-7%
COc1ccc(NC(=O)N2C[C@@H]3N[C@H](C2)C3c2ccc(-c3cccc(F)c3)cc2)cc1 (some centres undefined),·,·,-6,·,·,·,·
O=C(O)c1c2c(nc3ccccc13)/C(=C/c1ccc(O)cc1)CC2,4,83*,22,-27,-1,·,-20%
COc1ccc(NC(=O)CC2C(=O)NCCN2C(=O)c2ccc(N(C)C)cc2)cc1 (centres undefined),·,64*,4,·,22,-3,-2%
O=C(NCc1ccccc1Cl)c1ccc(CSc2nc3ccncc3[nH]2)cc1,-2,-1,-13,7,1,15,·
C[C@@H]1CN([C@H](C)CO)C(=O)c2cccc(NS(=O)(=O)c3cn(C)cn3)c2O[C@@H]1CN(C)S(=O)(=O)c1ccc(F)cc1,·,·,22,·,·,-4[16.7 µM],·
O=C(NCC[C@@H]1CC[C@@H](NS(=O)(=O)c2ccc(F)cc2)[C@H](CO)O1)c1ccccc1F,·,·,1,·,·,·,·
CCS(=O)(=O)N1CCCCN2[C@H](C1)[C@@H](c1ccc(C#Cc3ccccc3OC)cc1)[C@@H]2CO,·,·,13,·,·,-10[16.7 µM],·
